Assay outcomes (PubChem BioAssay)
Many of the other results were omitted from the sample, so hits are more common in it than they were.
Pf Dd2 growth: inhibitors of Plasmodium falciparum Dd2 growth | P. falciparum Dd2 growth, SYBR Green, 72 h | Potency, µM (top dose mostly 28.9 µM), for inactives: top-dose activity, negative = inhibition, hits mostly inhibitors | hit rate 4.3% among 120,000 | AID 1347417; active = well fitted inhibition curve with a large enough effect;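 note: plate controls were DMSO vehicle for no effect and reference drug for full effect; nearly all actives have a fitted effect of over 65% in size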
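Infected erythrocytes (Dd2, 0.3% parasitemia, 2.5% hematocrit final) are added to compound in RPMI-1640/Albumax II medium, grown 72 h at 37C in low oxygen, then lysed with saponin/Triton-X containing SYBR Green and read by fluorescence.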
Active calls of the source: *; [ ] = remark or other dose. Potency is the fitted concentration of half-maximal effect.

`COc1cccc(-c2noc(-c3ccc(-c4cn[nH]c4)nc3)n2)c1OC` gave Pf Dd2 growth -23%.
Screening Cc1ccc(Cn2c(C3CCN(C(=O)c4cccc(Cl)c4)CC3)n[nH]c2=O)cc1 returned Pf Dd2 growth 0%.
`COc1cccc(-c2cc3c(ccn3CC3CCN(C)CC3)c(N3CCOCC3)n2)c1` gave Pf Dd2 growth 6.3µM*.
`OC1CCOC2(CCN(Cc3ccccc3OC(F)(F)F)CC2)C1` (stereo not given) gave Pf Dd2 growth 5.6µM*.
Screening O=C(CCn1ccn2nc3c(c2c1=O)CCCC3)NCc1cccs1 returned Pf Dd2 growth -26%.
For COc1ccc(NC(=O)c2sc3nc4c(cc3c2N)CN(Cc2ccccc2)CC4)cc1OC the results were Pf Dd2 growth inactive.
For CCc1cccc(NS(=O)(=O)c2ccc3c(c2)CC(C)N3C(=O)C2CC2)c1 (stereo not given) the results were Pf Dd2 growth -16%.
For O=[S+]([O-])(Nc1nncs1)c1ccc2c(c1)OCCN(Cc1cncc(F)c1)C2 the results were Pf Dd2 growth inactive.
Screening N#Cc1c(C(F)(F)F)cc(-c2ccc(F)cc2)nc1SCC(=O)Nc1ccccc1 returned Pf Dd2 growth -1%.
O=C(Cc1c[nH]c2ncc(-c3ccccc3)cc12)NCc1cnccn1 was read as Pf Dd2 growth inactive.
Screening CCc1noc(-c2cn(C3CCN(C(=O)c4cccs4)CC3)nn2)n1 returned Pf Dd2 growth inactive.
For CC(C)(C(=O)NCCc1ccccc1)C1CCOCC1 the results were Pf Dd2 growth 28%.
CCOC(=O)c1nc(Nc2ccc(Cl)cc2)c2c(C)noc2n1 was read as Pf Dd2 growth 17%.
Screening C[S+](=O)([O-])N1CCC(Cn2ccc3c(N4CCOCC4)nc(-c4cncnc4)cc32)CC1 returned Pf Dd2 growth -18%.
Screening Oc1ccccc1CN1CCOC[C@H]1c1ncc(-c2ccccc2)[nH]1 returned Pf Dd2 growth -25%[44.1 µM].
Screening O=C1N(c2ccccc2)C[C@H]2CN(Cc3ncc[nH]3)CCN12 returned Pf Dd2 growth 1%[44.1 µM].
For COCCOCc1nc(C2CCN(C(=O)NCc3ccc(C)cc3)CC2)no1 the results were Pf Dd2 growth -25%.
`O=C1CCSC2(C(=O)N(Cc3ccc(F)cc3)c3ccccc32)N1c1ccc(F)c(F)c1` (stereo not given) gave Pf Dd2 growth -6%.
Screening Cn1cc(-c2cnc3[nH]cc(CC(=O)Nc4ccccc4Cl)c3c2)cn1 returned Pf Dd2 growth -19%[44.1 µM].
`Cc1c(C(=O)N2CCCC(CCc3ccc(F)cc3)C2)cnc2cc(=O)[nH]n12` (stereo not given) gave Pf Dd2 growth -28%.
Screening O=C(NCc1ccco1)c1cccc2c1CCN2C(=O)Nc1ccc(F)cc1 returned Pf Dd2 growth -2%.
For CCN1C(=O)C2(CCN(C(=O)c3c(C)noc3C)CC2)c2ccccc21 the results were Pf Dd2 growth 3.5µM*.
For OCC(O)CNc1nccc(C2(c3ccccc3Cl)CCNCC2)n1 (stereo not given) the results were Pf Dd2 growth -14%.
Screening CCS(=O)(=O)Nc1ccc(C2(C(=O)NCc3cccs3)CCCCC2)cc1 returned Pf Dd2 growth inactive.
Cc1ccc(-n2c(C3CCN(C(=O)COc4ccc(Cl)cc4)CC3)n[nH]c2=O)cc1 was read as Pf Dd2 growth 0.89µM*.
For C=CCN(C)C[C@H]1CN2CC[C@H]1C[C@@H]2CNS(=O)(=O)c1ccc(C)cc1 the results were Pf Dd2 growth 11µM*.
`CC1=C[C@@H](CN2CCC(C(N)=O)CC2)[C@H](C(C)C)C[C@H]1Cc1nnc(-c2ccccc2F)o1` gave Pf Dd2 growth inactive.
`COCc1nc(C2CCCN(C(=O)c3cc(OC)cc(OC)c3)C2)no1` (stereo not given) gave Pf Dd2 growth 30%.
CC(C)C(NS(=O)(=O)c1cccc2cccnc12)C(=O)Nc1ccc(OC(F)(F)F)cc1 (stereo not given) was read as Pf Dd2 growth 10µM*.
For CC(C)(C)OC(=O)N1CCC(c2c(C(=O)NCc3cccc(Cl)c3)cnn2-c2ccc(F)cc2)CC1 the results were Pf Dd2 growth 11µM*.
Screening CCOc1ccccc1NC(=O)N1CCCn2nc(C)cc21 returned Pf Dd2 growth inactive[5.79 µM].
Screening Cc1ccc(C2(O)CCN(c3ncccc3C(F)(F)F)CC2)nc1 returned Pf Dd2 growth -19%.
Cc1ccc(F)cc1NC(=O)c1ccc(Cn2nc(N3CCN(c4ccccc4)CC3)ccc2=O)o1 was read as Pf Dd2 growth 11µM*.
Cc1cccc(NC(=O)C2CCCN(S(=O)(=O)c3cccc4nonc34)C2)c1 (stereo not given) was read as Pf Dd2 growth 42%.
`Cc1ccc(O)c(CN2CCC(C3(c4ccccn4)NC(=O)NC3=O)CC2)c1` (stereo not given) gave Pf Dd2 growth -19%.
For Cc1cc2cc(-c3c(C)noc3C)nc(NC3CC3)c2o1 the results were Pf Dd2 growth -9%[44.1 µM].
Screening Cc1cc(C)cc(N2C(=O)CCSC23C(=O)N(Cc2ccccc2)c2ccccc23)c1 (stereo not given) returned Pf Dd2 growth inactive.
Screening COc1cccc(CC(=O)N2CCCC3(C2)NC(=O)N(Cc2cc(C)ccc2C)C3=O)c1 (stereo not given) returned Pf Dd2 growth 16%.
Screening O=C(NC1CC1)[C@@H]1CN(Cc2ccc(Cl)cc2F)C[C@H]1CO returned Pf Dd2 growth 7.9µM*.
O=C(c1ccc(Cl)cc1)N1CC2(CCN(Cc3cccnc3)C2)Cc2ccccc21 (stereo not given) was read as Pf Dd2 growth 8.9µM*.
CCC(=O)N1CCc2cc(Br)cc(S(=O)(=O)NCc3ccccc3)c21 was read as Pf Dd2 growth inactive.
Cc1cccc(NC(=O)c2c(NC(=O)c3cccs3)sc3c2CCC(C)C3)c1 (stereo not given) was read as Pf Dd2 growth 34%.
`COc1ccc(C[C@H](NC(=O)C2=C[C@@H](NC(=O)c3ccc(OC)cc3)[C@@H](O)[C@H](O)C2)C(N)=O)cc1` gave Pf Dd2 growth 14%.
For Cc1nn(C)c(C)c1CCCN(C)C(=O)c1ccc2c(c1)C(O)CCCCCN2C (stereo not given) the results were Pf Dd2 growth inactive.
`CN1CC(=O)N(c2ccccc2F)Cc2c1ncnc2N1CCN(c2ccccn2)CC1` gave Pf Dd2 growth -16%.
`CCn1ccc(C(=O)N2CCC(Cc3ncc(C)n3CCOC)CC2)n1` gave Pf Dd2 growth -1%.
For COC[C@@H]1CN(C(=O)c2cccc(C#N)c2)C[C@H]1c1ccccn1 the results were Pf Dd2 growth 2%.
`COc1ccc(C(=O)N2CC[C@@H](CC(=O)O)[C@@H](CCN3CCCCC3)C2)cc1` gave Pf Dd2 growth -11%[44.1 µM].
`COc1ccccc1C(=O)N1[C@H]2CC[C@@H]1c1cnc(-c3ccccc3)nc1C2` gave Pf Dd2 growth inactive.
Cc1oc2c(c1C(=O)N1CCCCCC1)CN(Cc1cccc(F)c1)CC2 was read as Pf Dd2 growth 4µM*.
`CC(=O)N1CCC(NC[C@H]2C[C@@H]3CCN2C[C@@H]3c2cc(C3CCCC3)nc(C)n2)CC1` gave Pf Dd2 growth inactive.
For COc1ccc(CCNC(=O)c2cc3c(=O)[nH]c(C)cn3n2)cc1OC the results were Pf Dd2 growth inactive.
`O=C(CSc1nc(=O)[nH]c2c1CCC2)NCc1ccccc1` gave Pf Dd2 growth 10%.
For COCC1CN(C(=O)CCc2c(C)nn(C)c2C)CC12CCNCC2 (stereo not given) the results were Pf Dd2 growth -10%.
`COC[C@@H]1CN(Cc2ccccn2)C[C@H]1C(=O)NC1CC1` gave Pf Dd2 growth 7%.
